# Paper PMC7862700, “An all-to-all approach to the identification of sequence-specific readers for epigenetic DNA modifications on cytosine”
# Columns and labels:
# Experiment in all cases: DAPPL (digital affinity profiling via proximity ligation, sequencing); 10 mM Tris-HCl pH 7.5, 50 mM NaCl, 1 mM DTT, 4% glycerol, room temperature, 30 min; GST-TFs on glutathione beads, 16-mer random dsDNA library, 0.1% formaldehyde crosslink after washing; high values mean tight binding
# ETV5 = ETV5 (Homo sapiens, UniProt P41161 1-510); settings: protein: recombinant; tags: N-terminal GST; dsDNA, one strand shown
# Chain of ETV5 (P41161 whole entry, the tested form may be a part): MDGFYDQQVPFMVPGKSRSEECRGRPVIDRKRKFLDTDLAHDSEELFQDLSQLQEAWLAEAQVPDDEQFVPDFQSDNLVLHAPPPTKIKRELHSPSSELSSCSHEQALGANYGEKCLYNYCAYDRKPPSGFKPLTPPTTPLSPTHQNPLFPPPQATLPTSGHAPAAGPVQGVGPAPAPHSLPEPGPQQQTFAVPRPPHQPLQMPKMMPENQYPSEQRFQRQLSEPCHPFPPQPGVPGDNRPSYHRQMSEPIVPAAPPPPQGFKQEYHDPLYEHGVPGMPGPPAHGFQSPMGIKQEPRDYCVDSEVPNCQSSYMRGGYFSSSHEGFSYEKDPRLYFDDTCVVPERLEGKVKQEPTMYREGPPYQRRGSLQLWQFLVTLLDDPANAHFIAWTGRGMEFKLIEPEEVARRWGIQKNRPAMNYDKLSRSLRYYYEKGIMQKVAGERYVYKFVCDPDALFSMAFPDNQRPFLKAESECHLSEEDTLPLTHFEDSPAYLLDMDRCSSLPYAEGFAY
# Procedure, shortened: (§1)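 Yeast served to express human transcription factors as GST fusions, which were then captured on glutathione beads and labelled with DNA barcodes. Pooled with a tag-only sample, they were incubated with 200 nmole of a 16-mer random double-stranded DNA library for 30 min at room temperature in Tris/NaCl/DTT/glycerol buffer, washed, crosslinked with 0.1% formaldehyde, ligated by proximity, amplified by PCR and sequenced. Dividing each hexamer's read frequency for a factor by its frequency for the tag-only sample gives the binding signal.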
# HSF1 = HSF1 (Homo sapiens, UniProt Q00613 1-529); settings: protein: recombinant; tags: N-terminal GST; chain copies: 3; dsDNA, one strand shown
# Chain of HSF1 (Q00613 whole entry): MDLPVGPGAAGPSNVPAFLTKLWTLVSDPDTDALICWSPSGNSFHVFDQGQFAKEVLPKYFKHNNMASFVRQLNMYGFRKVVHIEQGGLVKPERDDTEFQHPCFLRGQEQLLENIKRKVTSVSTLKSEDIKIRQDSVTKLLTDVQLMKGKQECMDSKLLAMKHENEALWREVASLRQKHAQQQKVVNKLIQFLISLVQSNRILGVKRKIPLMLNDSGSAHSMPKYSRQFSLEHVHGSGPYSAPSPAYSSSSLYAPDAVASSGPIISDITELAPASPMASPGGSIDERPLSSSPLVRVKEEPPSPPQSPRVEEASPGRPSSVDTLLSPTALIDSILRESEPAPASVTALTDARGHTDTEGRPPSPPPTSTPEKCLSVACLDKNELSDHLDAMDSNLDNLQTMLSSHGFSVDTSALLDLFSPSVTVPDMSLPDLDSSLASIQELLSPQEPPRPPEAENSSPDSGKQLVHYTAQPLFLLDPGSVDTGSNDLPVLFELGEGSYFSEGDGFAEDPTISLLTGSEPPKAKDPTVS
# Procedure, shortened: as §1
# SPIC = biological target: T1, SPIC (Homo sapiens, UniProt Q8N5J4 1-248); settings: protein: recombinant; tags: N-terminal GST; dsDNA, one strand shown
# T1 sequence: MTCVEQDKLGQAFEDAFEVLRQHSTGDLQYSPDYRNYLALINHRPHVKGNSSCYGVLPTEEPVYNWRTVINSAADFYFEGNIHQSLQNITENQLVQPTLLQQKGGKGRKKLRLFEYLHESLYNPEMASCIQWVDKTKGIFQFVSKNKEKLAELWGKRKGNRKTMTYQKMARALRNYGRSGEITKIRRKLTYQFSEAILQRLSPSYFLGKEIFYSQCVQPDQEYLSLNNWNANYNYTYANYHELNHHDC
# Procedure, shortened: as §1
# ELF4 = ELF4 (Homo sapiens, UniProt Q99607 1-663); settings: protein: recombinant; tags: N-terminal GST; dsDNA, one strand shown
# Chain of ELF4 (Q99607 whole entry): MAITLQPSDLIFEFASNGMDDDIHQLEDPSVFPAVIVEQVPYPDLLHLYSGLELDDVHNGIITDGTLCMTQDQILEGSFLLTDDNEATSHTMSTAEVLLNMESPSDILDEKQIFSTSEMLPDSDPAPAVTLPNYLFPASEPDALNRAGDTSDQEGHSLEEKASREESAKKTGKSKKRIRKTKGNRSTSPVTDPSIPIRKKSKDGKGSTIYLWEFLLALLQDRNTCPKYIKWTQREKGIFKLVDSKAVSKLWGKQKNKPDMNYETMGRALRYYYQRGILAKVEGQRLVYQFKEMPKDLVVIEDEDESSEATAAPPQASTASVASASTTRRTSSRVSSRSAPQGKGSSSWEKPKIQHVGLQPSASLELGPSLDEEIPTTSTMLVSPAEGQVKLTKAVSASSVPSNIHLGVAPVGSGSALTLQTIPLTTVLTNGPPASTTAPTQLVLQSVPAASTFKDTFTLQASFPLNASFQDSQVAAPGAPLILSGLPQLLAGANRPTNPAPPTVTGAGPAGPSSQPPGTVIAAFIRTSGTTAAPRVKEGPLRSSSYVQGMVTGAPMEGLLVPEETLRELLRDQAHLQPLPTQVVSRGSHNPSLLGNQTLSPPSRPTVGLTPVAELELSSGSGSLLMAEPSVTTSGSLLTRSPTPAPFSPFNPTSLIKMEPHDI
# Procedure, shortened: as §1
# ELK4 = biological target: T2, ELK4 (Homo sapiens, UniProt P28324-2 1-405); settings: protein: recombinant; tags: N-terminal GST; dsDNA, one strand shown
# T2 sequence: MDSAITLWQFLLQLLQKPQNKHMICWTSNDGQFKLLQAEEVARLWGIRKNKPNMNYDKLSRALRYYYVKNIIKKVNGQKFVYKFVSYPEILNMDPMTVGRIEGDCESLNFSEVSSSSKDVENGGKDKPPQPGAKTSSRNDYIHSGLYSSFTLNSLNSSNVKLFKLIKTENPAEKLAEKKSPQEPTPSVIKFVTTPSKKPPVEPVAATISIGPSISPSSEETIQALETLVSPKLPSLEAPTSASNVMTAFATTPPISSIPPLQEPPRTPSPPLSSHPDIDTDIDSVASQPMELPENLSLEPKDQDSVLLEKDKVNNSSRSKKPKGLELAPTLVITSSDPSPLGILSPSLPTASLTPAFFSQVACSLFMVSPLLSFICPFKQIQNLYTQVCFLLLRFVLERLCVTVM
# Procedure, shortened: as §1
# ETV2 = biological target: T3, ETV2 (Homo sapiens, UniProt O00321 1-342); settings: protein: recombinant; tags: N-terminal GST; dsDNA, one strand shown
# T3 sequence: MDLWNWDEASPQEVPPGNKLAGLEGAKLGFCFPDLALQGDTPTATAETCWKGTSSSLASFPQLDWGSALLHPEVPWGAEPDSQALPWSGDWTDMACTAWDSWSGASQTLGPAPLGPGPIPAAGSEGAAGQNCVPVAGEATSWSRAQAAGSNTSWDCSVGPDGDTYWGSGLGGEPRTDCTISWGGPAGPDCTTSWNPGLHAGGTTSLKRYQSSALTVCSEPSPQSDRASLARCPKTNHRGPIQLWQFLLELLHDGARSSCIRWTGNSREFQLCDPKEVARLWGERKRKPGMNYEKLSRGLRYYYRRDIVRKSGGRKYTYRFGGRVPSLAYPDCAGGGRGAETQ
# Procedure, shortened: as §1
# ELF3 = biological target: T4, ELF3 (Homo sapiens, UniProt P78545 1-371); settings: protein: recombinant; tags: N-terminal GST; dsDNA, one strand shown
# T4 sequence: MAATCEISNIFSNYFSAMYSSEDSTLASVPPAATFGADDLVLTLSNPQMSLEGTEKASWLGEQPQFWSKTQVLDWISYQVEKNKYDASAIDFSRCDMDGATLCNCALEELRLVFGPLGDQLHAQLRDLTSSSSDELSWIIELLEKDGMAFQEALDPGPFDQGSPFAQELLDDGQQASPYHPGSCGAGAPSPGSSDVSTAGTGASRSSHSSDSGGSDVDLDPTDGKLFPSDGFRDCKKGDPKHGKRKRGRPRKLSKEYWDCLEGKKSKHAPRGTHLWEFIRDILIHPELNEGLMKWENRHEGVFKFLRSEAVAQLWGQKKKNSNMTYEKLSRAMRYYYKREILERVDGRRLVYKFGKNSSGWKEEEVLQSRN
# Procedure, shortened: as §1
# CRX = CRX (Homo sapiens, UniProt O43186 1-299); settings: protein: recombinant; tags: N-terminal GST; dsDNA, one strand shown
# Chain of CRX (O43186 whole entry): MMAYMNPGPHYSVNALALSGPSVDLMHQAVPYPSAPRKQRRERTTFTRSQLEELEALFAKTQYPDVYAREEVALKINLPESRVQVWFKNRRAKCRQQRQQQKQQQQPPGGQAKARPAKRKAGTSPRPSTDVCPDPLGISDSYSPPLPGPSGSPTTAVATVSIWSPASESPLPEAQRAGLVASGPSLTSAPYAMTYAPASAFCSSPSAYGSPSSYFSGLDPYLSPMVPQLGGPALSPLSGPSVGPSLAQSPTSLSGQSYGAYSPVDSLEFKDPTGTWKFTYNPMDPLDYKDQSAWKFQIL
# Procedure, shortened: as §1
# ETV1 = ETV1 (Homo sapiens, UniProt P50549 1-477); settings: protein: recombinant; tags: N-terminal GST; dsDNA, one strand shown
# Chain of ETV1 (P50549 whole entry): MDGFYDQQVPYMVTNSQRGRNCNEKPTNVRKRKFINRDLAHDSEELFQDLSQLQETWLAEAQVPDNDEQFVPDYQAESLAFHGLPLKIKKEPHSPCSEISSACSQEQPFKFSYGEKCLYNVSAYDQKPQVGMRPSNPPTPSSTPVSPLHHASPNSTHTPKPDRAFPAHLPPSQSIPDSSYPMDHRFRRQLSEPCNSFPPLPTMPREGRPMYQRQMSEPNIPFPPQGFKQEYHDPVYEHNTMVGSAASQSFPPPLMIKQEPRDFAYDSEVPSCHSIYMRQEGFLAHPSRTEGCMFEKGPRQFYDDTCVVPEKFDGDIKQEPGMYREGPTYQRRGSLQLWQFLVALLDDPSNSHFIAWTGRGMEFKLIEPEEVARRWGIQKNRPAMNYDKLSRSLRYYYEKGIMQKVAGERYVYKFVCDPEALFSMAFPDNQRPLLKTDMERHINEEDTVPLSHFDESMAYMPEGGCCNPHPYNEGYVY
# Procedure, shortened: as §1
# ERF = biological target: T5, ERF (Homo sapiens, UniProt P50548 1-548); settings: protein: recombinant; tags: N-terminal GST; dsDNA, one strand shown
# T5 sequence: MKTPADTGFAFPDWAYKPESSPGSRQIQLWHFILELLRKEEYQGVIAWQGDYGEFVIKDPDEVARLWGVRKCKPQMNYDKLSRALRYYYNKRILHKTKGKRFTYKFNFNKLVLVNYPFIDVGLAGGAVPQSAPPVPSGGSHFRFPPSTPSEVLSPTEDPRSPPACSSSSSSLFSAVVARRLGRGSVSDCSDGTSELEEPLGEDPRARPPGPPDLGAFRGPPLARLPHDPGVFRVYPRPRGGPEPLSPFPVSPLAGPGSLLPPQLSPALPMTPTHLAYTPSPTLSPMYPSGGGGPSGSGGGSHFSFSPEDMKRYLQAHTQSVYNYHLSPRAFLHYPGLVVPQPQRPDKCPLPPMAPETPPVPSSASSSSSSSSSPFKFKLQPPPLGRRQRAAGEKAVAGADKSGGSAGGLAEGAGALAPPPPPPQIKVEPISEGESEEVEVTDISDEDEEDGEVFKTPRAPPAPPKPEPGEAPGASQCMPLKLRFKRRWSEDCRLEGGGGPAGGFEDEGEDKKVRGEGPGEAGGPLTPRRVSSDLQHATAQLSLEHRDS
# Procedure, shortened: as §1
# ETV3L = biological target: T6, ETV3L (Homo sapiens, UniProt Q6ZN32 1-361); settings: protein: recombinant; tags: N-terminal GST; dsDNA, one strand shown
# T6 sequence: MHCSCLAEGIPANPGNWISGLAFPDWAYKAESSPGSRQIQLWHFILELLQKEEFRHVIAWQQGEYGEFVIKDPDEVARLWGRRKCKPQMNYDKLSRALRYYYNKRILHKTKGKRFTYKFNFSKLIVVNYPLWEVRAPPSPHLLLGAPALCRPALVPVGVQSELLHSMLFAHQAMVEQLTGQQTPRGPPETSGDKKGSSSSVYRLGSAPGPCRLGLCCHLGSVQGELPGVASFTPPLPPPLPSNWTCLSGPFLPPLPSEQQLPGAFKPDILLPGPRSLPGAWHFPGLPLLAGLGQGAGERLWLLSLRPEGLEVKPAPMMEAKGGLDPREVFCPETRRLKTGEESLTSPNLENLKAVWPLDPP
# Procedure, shortened: as §1
# ETS2 = biological target: T7, ETS2 (Homo sapiens, UniProt P15036 1-469); settings: protein: recombinant; tags: N-terminal GST; dsDNA, one strand shown
# T7 sequence: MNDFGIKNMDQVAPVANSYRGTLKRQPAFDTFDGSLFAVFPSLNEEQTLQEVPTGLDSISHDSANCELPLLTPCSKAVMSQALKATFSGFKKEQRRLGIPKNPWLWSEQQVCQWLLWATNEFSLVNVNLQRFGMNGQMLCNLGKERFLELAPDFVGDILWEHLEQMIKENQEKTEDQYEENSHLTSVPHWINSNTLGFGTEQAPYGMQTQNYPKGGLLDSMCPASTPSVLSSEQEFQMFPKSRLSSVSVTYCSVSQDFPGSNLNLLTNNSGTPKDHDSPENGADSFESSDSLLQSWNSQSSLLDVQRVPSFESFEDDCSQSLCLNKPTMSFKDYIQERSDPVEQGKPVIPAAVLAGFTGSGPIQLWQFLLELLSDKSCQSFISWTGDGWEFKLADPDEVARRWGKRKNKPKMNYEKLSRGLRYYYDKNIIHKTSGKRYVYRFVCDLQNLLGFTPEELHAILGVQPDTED
# Procedure, shortened: as §1
# SPDEF = biological target: T8, SPDEF (Homo sapiens, UniProt O95238 1-335); settings: protein: recombinant; tags: N-terminal GST; dsDNA, one strand shown
# T8 sequence: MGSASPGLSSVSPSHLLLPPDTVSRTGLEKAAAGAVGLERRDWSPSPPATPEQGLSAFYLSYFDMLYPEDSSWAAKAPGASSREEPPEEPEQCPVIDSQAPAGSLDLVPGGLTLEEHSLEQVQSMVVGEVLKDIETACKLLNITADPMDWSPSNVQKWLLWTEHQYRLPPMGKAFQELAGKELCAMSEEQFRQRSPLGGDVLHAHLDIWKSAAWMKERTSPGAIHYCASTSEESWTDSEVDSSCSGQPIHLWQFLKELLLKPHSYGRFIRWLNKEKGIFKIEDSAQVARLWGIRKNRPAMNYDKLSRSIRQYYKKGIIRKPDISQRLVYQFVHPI
# Procedure, shortened: as §1
# ETV7 = biological target: T9, ETV7 (Homo sapiens, UniProt Q9Y603 1-341); settings: protein: recombinant; tags: N-terminal GST; dsDNA, one strand shown
# T9 sequence: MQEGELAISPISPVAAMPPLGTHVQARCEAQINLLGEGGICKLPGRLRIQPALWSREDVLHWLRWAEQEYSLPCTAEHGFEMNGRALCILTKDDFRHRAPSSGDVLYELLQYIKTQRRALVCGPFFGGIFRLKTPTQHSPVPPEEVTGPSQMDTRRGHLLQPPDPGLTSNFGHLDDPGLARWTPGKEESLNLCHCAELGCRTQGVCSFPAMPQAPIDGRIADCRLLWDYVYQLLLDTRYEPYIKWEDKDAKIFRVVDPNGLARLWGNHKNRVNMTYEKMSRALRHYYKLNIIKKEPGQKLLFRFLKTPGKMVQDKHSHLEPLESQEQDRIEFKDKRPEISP
# Procedure, shortened: as §1
# ELF5 = biological target: T10, ELF5 (Homo sapiens, UniProt Q9UKW6-2 1-255); settings: protein: recombinant; tags: N-terminal GST; dsDNA, one strand shown
# T10 sequence: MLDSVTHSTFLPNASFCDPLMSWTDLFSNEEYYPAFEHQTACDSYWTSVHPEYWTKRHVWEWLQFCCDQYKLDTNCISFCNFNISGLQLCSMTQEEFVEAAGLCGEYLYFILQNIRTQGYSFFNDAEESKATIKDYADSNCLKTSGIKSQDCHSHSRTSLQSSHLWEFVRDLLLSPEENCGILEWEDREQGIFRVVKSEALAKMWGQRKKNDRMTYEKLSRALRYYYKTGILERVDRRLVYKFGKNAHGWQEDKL
# Procedure, shortened: as §1
# ETV3 = biological target: T11, ETV3 (Homo sapiens, UniProt P41162-2 1-143); settings: protein: recombinant; tags: N-terminal GST; dsDNA, one strand shown
# T11 sequence: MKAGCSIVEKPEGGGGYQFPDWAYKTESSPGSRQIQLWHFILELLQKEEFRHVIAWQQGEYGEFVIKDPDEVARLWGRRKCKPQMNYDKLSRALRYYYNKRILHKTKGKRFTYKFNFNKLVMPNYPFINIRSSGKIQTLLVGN
# Procedure, shortened: as §1
# ETV6 = ETV6 (Homo sapiens, UniProt P41212 1-452); settings: protein: recombinant; tags: N-terminal GST; dsDNA, one strand shown
# Chain of ETV6 (P41212 whole entry): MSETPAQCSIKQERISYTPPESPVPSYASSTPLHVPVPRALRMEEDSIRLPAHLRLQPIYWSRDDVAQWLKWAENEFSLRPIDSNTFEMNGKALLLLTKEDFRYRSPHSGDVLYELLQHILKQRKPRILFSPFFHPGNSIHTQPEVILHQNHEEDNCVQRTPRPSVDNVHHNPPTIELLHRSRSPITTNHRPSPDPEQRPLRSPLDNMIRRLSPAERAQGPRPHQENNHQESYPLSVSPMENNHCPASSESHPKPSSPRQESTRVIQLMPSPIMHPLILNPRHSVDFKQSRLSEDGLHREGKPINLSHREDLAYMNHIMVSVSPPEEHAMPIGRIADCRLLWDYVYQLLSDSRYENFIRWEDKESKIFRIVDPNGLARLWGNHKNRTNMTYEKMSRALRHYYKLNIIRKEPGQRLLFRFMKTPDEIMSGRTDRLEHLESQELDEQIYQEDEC
# Procedure, shortened: as §1
sequence,measurement,setting,value
TAATGT,binding signal,ETV5,"1.14 fold enrichment (6-mer frequency, TF over GST control)"
same,binding signal,HSF1,"1.19 fold enrichment (6-mer frequency, TF over GST control)"
same,binding signal,SPIC,"1.21 fold enrichment (6-mer frequency, TF over GST control)"
same,binding signal,ELF4,"1.11 fold enrichment (6-mer frequency, TF over GST control)"
same,binding signal,ELK4,"1.19 fold enrichment (6-mer frequency, TF over GST control)"
same,binding signal,ETV2,"1.08 fold enrichment (6-mer frequency, TF over GST control)"
same,binding signal,ELF3,"1.04 fold enrichment (6-mer frequency, TF over GST control)"
same,binding signal,CRX,"1.5 fold enrichment (6-mer frequency, TF over GST control)"
same,binding signal,ETV1,"1.16 fold enrichment (6-mer frequency, TF over GST control)"
same,binding signal,ERF,"1.06 fold enrichment (6-mer frequency, TF over GST control)"
same,binding signal,ETV3L,"1.11 fold enrichment (6-mer frequency, TF over GST control)"
same,binding signal,ETS2,"1.09 fold enrichment (6-mer frequency, TF over GST control)"
same,binding signal,SPDEF,"1.12 fold enrichment (6-mer frequency, TF over GST control)"
same,binding signal,ETV7,"1.19 fold enrichment (6-mer frequency, TF over GST control)"
same,binding signal,ELF5,"1.07 fold enrichment (6-mer frequency, TF over GST control)"
same,binding signal,ETV3,"1.05 fold enrichment (6-mer frequency, TF over GST control)"
same,binding signal,ETV6,"1.09 fold enrichment (6-mer frequency, TF over GST control)"
